Activity calls are given as the source filed them. A call without a number means that no potency is given here. Calls come from the whole dose curve; as a rule, active = well fitted inhibition curve with a large enough effect; inconclusive = small, poorly fitted or top-dose-only effect; inactive = flat fitted curve, though single readings scatter.

Chain of DNA dC->dU-editing enzyme APOBEC-3G (Homo sapiens) (Q9HC16 whole entry, looked up): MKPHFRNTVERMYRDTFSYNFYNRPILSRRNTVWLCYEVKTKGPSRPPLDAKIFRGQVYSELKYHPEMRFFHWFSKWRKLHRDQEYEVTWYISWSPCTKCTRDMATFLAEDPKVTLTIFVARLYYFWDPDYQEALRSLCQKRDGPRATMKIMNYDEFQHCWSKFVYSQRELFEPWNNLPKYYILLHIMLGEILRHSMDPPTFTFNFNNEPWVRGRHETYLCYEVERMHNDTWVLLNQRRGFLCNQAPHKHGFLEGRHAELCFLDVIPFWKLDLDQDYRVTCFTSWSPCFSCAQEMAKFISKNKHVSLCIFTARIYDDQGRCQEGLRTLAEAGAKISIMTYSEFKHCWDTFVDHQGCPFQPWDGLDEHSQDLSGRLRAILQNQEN

In this experiment the target is DNA dC->dU-editing enzyme APOBEC-3G (Homo sapiens) (UniProt Q9HC16). The experiment can be described thus: qHTS for inhibitors of Vif-A3G interactions: Validation (AID 588379). The following applies: Vif-A3G protein interaction assay; series mostly up to 46.1 µM. In outline:
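HeLa cells stably expressing Vif and A3G-eYFP, 700 cells/well, incubated overnight at 37 deg C, then exposed to compound overnight at 37 deg C. Inhibition of Vif-mediated degradation read as increased yellow fluorescence (Ex 488/Em 500-530) by laser-scanning cytometry.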
For the compound `O=C1OC(=O)C2C3CCC(O3)C12` (stereo not given), the Potency entry is “inactive”.

In the case of `O=C(OCCN1CCOCC1)C1(c2ccccc2)CCCCC1`, the Potency entry is “inactive”.

Regarding `c1ccc2nc(C3=NCCN3)ccc2c1`, the Potency result was “inactive”.

As for `N[C@H](C(=O)O)[C@H](O)C(=O)O`, the Potency entry is “inactive”.

On to `O=C(O)C1=CCCNC1`, for which the Potency result was “inactive”.

On to `N=C(N)SCCN`, for which the Potency result was “inactive”.

Consider `COC(=O)[C@H](NC(=O)c1cc(-c2ccccc2)nc2ccccc12)c1ccccc1`, for which the Potency result is “inactive”.

With `O=[N+]([O-])c1cccc2cn[nH]c12`, the Potency result was “inactive”.

As for `NC(N)=NC(N)=Nc1cccc(Cl)c1`, the Potency result is “inactive”.

Take `O=C(O)/C=C/c1ccc(O)c(O)c1`: the Potency entry was “inactive”.

In the case of `CC(C)NC[C@H](O)COc1cccc2ccccc12`, the Potency entry is “inactive”.

On to `O=C(O)c1ccccc1Nc1cccc(OCc2ccc3ccccc3n2)c1`, for which the Potency result is “inactive”.

With `NCCCCN=C(N)N`, the Potency entry is “inactive”.

With `Cc1nc2c(OCc3ccccc3)cccn2c1CC#N`, the Potency result was “inactive”.

Consider `CCSC(=N)N`, for which the Potency entry was “inactive”.

Turning to `N[C@@H](CS(=O)O)C(=O)O`, the Potency result is “inactive”.

In the case of `CC(=O)N[C@@H](Cc1c[nH]c2ccccc12)C(=O)OCc1cc(C(F)(F)F)cc(C(F)(F)F)c1`, the Potency result was “inactive”.

With `COCc1nc2c([nH]1)c(=O)n(C)c(=O)n2CC(C)C`, the Potency entry was “inactive”.

With `OC1(c2ccc(Cl)cc2)CCN(Cc2c[nH]c3ccccc23)CC1`, the Potency entry was “inactive”.

In the case of `N#Cc1cc2nc(O)c(O)nc2cc1[N+](=O)[O-]`, the Potency result was “inactive”.

Turning to `Cc1nc(N=Nc2ccc(S(=O)(=O)O)cc2S(=O)(=O)O)c(COP(=O)(O)O)c(C=O)c1O`, the Potency entry was “inactive”.

On to `CCCCCCN(CCCCCC)C(=O)Cc1c(-c2ccc(F)cc2)[nH]c2ccccc12`, for which the Potency entry is “inactive”.

On to `CNC(=O)c1cc2c(cn1)[nH]c1ccccc12`, for which the Potency result was “inactive”.

`CC[C@H](NC(=O)c1c(C)c(-c2ccccc2)nc2ccccc12)c1ccccc1`: the Potency entry was “inactive”.

In the case of `CCc1ccc2c(-c3cccc(Cl)c3)nc(=O)n(CC)c2n1`, the Potency result was “inactive”.

For `CN(C)CCCc1cc(C(=O)Nc2ccc(-c3ccncc3)cc2)ccc1O`, the Potency entry was “inactive”.

As to `CSC(=N)N`, the Potency entry was “inactive”.

As to `NCCNS(=O)(=O)c1cccc2c(Cl)cccc12`, the Potency result was “inactive”.

Regarding `CCn1c(=O)[nH]c2cc(Cl)c(Cl)cc21`, the Potency entry was “inactive”.

As to `CC[N+](CC)(CC)CC(=O)Nc1c(C)cccc1C`, the Potency entry was “inactive”.

As for `O=C(O)C1=CCCN(CCON=C(c2ccccc2)c2ccccc2)C1`, the Potency result is “inactive”.

As for `CCCn1c(=O)c2[nH]c(C3CCCC3)nc2n(CCC)c1=O`, the Potency result is “inactive”.

For the compound `CN[C@H](CC(=O)O)C(=O)O`, the Potency result was “inactive”.

In the case of `C=C1C(=O)O[C@@H]2[C@H]3O[C@]3(C)CCC=C(C)CC[C@@H]12`, the Potency entry was “inactive”.

For `O=C(O)C1=CCNCC1`, the Potency entry is “inactive”.

The record behind these values is PubChem BioAssay (NCATS).
